PubChem BioAssay (NCI)
This is part of a sample that, as a whole, favours compounds with a hit. Of some 83,000 tested, about 20% had one in any assay.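 Results are percent growth after 48 hours of single-concentration exposure. 100 means growth as in untreated cells, lower positive values show inhibition; negative values down to -100 show cell death.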 The source made the active and inactive calls. How the source made its calls: active means growth percent below 10; inactive means the rest.

Assays:
Assay in all cases: NCI-60 one-dose screen, 48 h (100 = growth as untreated, 0 = no growth, -100 = all killed)
Details in all cases: 10 µM unless noted
HCT-15 colon = test system: HCT-15 colon
HT29 colon = test system: HT29 colon
SNB-75 CNS = test system: SNB-75 CNS
SNB-19 CNS = test system: SNB-19 CNS
U251 CNS = test system: U251 CNS
PC-3 prostate = test system: PC-3 prostate
SK-MEL-5 melanoma = test system: SK-MEL-5 melanoma
UACC-62 melanoma = test system: UACC-62 melanoma
LOX IMVI melanoma = test system: LOX IMVI melanoma
SK-MEL-28 melanoma = test system: SK-MEL-28 melanoma
EKVX NSCLC = test system: EKVX NSCLC
SN12C renal = test system: SN12C renal
UO-31 renal = test system: UO-31 renal
TK-10 renal = test system: TK-10 renal
ACHN renal = test system: ACHN renal
CAKI-1 renal = test system: CAKI-1 renal
CCRF-CEM leukemia = test system: CCRF-CEM leukemia
MOLT-4 leukemia = test system: MOLT-4 leukemia
A498 renal = test system: A498 renal
SK-MEL-2 melanoma = test system: SK-MEL-2 melanoma

Measured: growth

CNC(=O)c1cc(Oc2ccc3nc(Nc4cc(Cl)cc(Cl)c4)ccc3c2)ccn1
inactive: HCT-15 colon 41.4% | HT29 colon 15.3% | SNB-75 CNS 70.2% | SNB-19 CNS 75.2% | U251 CNS 58.2% | PC-3 prostate 40.3% | SK-MEL-5 melanoma 51.8% | UACC-62 melanoma 44.7% | LOX IMVI melanoma 45.9% | SK-MEL-28 melanoma 61.4% | EKVX NSCLC 53.1% | SN12C renal 78.9% | UO-31 renal 58.9% | TK-10 renal 74.3% | ACHN renal 62.6% | CAKI-1 renal 84.1% | CCRF-CEM leukemia 81.1% | MOLT-4 leukemia 33.7%

NC(N)=N/N=C/CO
inactive: HCT-15 colon 106% | HT29 colon 98.4% | SNB-75 CNS 89.9% | SNB-19 CNS 111% | U251 CNS 105% | PC-3 prostate 91.2% | SK-MEL-5 melanoma 102% | UACC-62 melanoma 113% | LOX IMVI melanoma 93.1% | SK-MEL-28 melanoma 106% | SN12C renal 109% | UO-31 renal 80.9% | TK-10 renal 98.7% | ACHN renal 102% | CAKI-1 renal 99.4% | A498 renal 117% | CCRF-CEM leukemia 93.8% | MOLT-4 leukemia 95.7%

O=C(NCc1cccnc1)c1cc(-c2csc3c(=O)cc(N4CCOCC4)oc23)cc2c1OCCO2
active: SNB-75 CNS -9.26%
inactive: HCT-15 colon 66.5% | HT29 colon 18% | SNB-19 CNS 47.5% | U251 CNS 51.8% | PC-3 prostate 38.6% | SK-MEL-5 melanoma 39.6% | UACC-62 melanoma 12.2% | SK-MEL-28 melanoma 49% | SK-MEL-2 melanoma 51.1% | EKVX NSCLC 62.5% | SN12C renal 41.7% | UO-31 renal 30.3% | TK-10 renal 14.1% | ACHN renal 34.5% | CAKI-1 renal 31.1% | A498 renal 39.9% | CCRF-CEM leukemia 39.6%

Cc1c(C)c2c(c(C)c1NC(=O)/C=C\C(=O)O)CCC(C)(CCCC(C)CCCC(C)CCCC(C)C)O2 (stereo not given)
inactive: HT29 colon 20.7% | SNB-75 CNS 33.2% | SNB-19 CNS 78.1% | U251 CNS 60.2% | PC-3 prostate 16.6% | UACC-62 melanoma 22.8% | SK-MEL-2 melanoma 27% | SN12C renal 50.6% | UO-31 renal 37.2% | TK-10 renal 43.6% | ACHN renal 45.5% | CAKI-1 renal 46.8% | CCRF-CEM leukemia 13.6% | MOLT-4 leukemia 33.9%
active: HCT-15 colon 2.82% | SK-MEL-5 melanoma -97.7% | SK-MEL-28 melanoma -10.6%

O=C1/C(=C/c2ccc([N+](=O)[O-])cc2)COc2ccc(O)c(O)c21
inactive: SNB-75 CNS 18.8% | SNB-19 CNS 15% | SK-MEL-28 melanoma 54.6% | SK-MEL-2 melanoma 85.5% | EKVX NSCLC 41.3% | A498 renal 86.3%
active: HCT-15 colon -45.9% | HT29 colon 4.87% | U251 CNS -34.7% | PC-3 prostate -6.72% | UACC-62 melanoma -19.2% | LOX IMVI melanoma -75.5% | SN12C renal -47.3% | UO-31 renal -98.6% | TK-10 renal -8.97% | ACHN renal -77.5% | CAKI-1 renal -53.1% | CCRF-CEM leukemia -2.51% | MOLT-4 leukemia -1.02%

C=C1c2c(C)nn(-c3ccc(NC(C)=O)cc3)c2N(C)C23CC1C1(C)c4c(C)nn(-c5ccc(NC(C)=O)cc5)c4N(C)C(C)(CC12)C3 (stereo not given)
active: CCRF-CEM leukemia 8.28%
inactive: HCT-15 colon 11% | HT29 colon 31.1% | SNB-75 CNS 99% | SNB-19 CNS 43.6% | U251 CNS 33.3% | PC-3 prostate 22.7% | SK-MEL-5 melanoma 19.1% | UACC-62 melanoma 37% | SK-MEL-28 melanoma 46.9% | SK-MEL-2 melanoma 36.6% | EKVX NSCLC 24.9% | SN12C renal 45.6% | UO-31 renal 24.2% | TK-10 renal 37.3% | ACHN renal 19.4% | CAKI-1 renal 32.8% | A498 renal 60.3%

COc1ccc(-n2ncn(CCCCCCn3cnn(-c4ccc(OC)cc4)c3=O)c2=O)cc1
inactive: HCT-15 colon 95.3% | HT29 colon 101% | SNB-75 CNS 79.8% | SNB-19 CNS 90.3% | U251 CNS 94.3% | PC-3 prostate 84.8% | SK-MEL-5 melanoma 95.2% | UACC-62 melanoma 76.5% | SK-MEL-28 melanoma 98% | SK-MEL-2 melanoma 89.5% | EKVX NSCLC 85.8% | SN12C renal 90.6% | UO-31 renal 72.5% | TK-10 renal 118% | ACHN renal 87.5% | CAKI-1 renal 87.4% | A498 renal 101% | CCRF-CEM leukemia 87.8%

Cc1cc(N(CCCNc2ccnc3cc(Cl)ccc23)Cc2ccccn2)nc(N2CCCC2)n1
inactive: HCT-15 colon 48.3% | HT29 colon 44% | SNB-75 CNS 75.4% | SNB-19 CNS 91.2% | U251 CNS 74.8% | PC-3 prostate 50.5% | SK-MEL-5 melanoma 65.6% | UACC-62 melanoma 95.1% | SK-MEL-28 melanoma 88% | SK-MEL-2 melanoma 99.8% | EKVX NSCLC 76.3% | SN12C renal 64.4% | UO-31 renal 53.8% | TK-10 renal 136% | ACHN renal 93.5% | CAKI-1 renal 76.5% | A498 renal 95.1% | CCRF-CEM leukemia 53.9%

O=C1NN(C(=O)c2ccc(O)cc2)C(c2ccccc2)=N/C1=C\c1cn(-c2ccccc2)nc1-c1ccccc1
inactive: HCT-15 colon 103% | HT29 colon 95.1% | SNB-75 CNS 77.4% | SNB-19 CNS 92.5% | U251 CNS 96.2% | PC-3 prostate 104% | SK-MEL-5 melanoma 98.7% | UACC-62 melanoma 92.9% | SK-MEL-28 melanoma 101% | SK-MEL-2 melanoma 100% | EKVX NSCLC 102% | SN12C renal 89.2% | UO-31 renal 78.6% | TK-10 renal 84.7% | ACHN renal 88.4% | CAKI-1 renal 98.6% | A498 renal 88.8% | CCRF-CEM leukemia 89.7%

COc1cccc(/C=C2\COc3ccc(O)cc3C2=O)c1OC
inactive: HCT-15 colon 45.4% | HT29 colon 19.2% | SNB-75 CNS 86.5% | SNB-19 CNS 67.4% | U251 CNS 54.3% | PC-3 prostate 56.2% | UACC-62 melanoma 71% | SK-MEL-28 melanoma 96.6% | SK-MEL-2 melanoma 96.4% | EKVX NSCLC 92.8% | SN12C renal 44.4% | UO-31 renal 58.6% | TK-10 renal 89.3% | ACHN renal 54.6% | CAKI-1 renal 63.4% | A498 renal 90.7% | MOLT-4 leukemia 32.9%
active: LOX IMVI melanoma -19.7% | CCRF-CEM leukemia 2.69%

C=C1C(=O)O[C@H]2[C@H]1CC/C(COC(=O)/C=C\C(=O)NCc1ccc(Cn3c(=O)sn(CCCC)c3=O)cc1)=C\CC[C@@]1(C)O[C@@H]21
inactive: SNB-19 CNS 20.5% | A498 renal 11.2%
active: HCT-15 colon -29.8% | HT29 colon -22.2% | SNB-75 CNS -63.6% | U251 CNS -64.3% | PC-3 prostate -59.7% | UACC-62 melanoma -97.4% | LOX IMVI melanoma -83.5% | SK-MEL-28 melanoma -92.1% | SK-MEL-2 melanoma -54.2% | EKVX NSCLC -48% | SN12C renal -93% | UO-31 renal -100% | TK-10 renal -76.9% | ACHN renal -100% | CAKI-1 renal -78.8% | CCRF-CEM leukemia -26.1% | MOLT-4 leukemia -17.4%
